Results as given in PubChem BioAssay AID2060323 (National Center for Advancing Translational Sciences (NCATS), 2025).
Inconclusive results are not listed. The source made the active and inactive calls. Calls come from the whole dose curve; as a rule, active = well fitted activation curve with a large enough effect; inconclusive = small, poorly fitted or top-dose-only effect; inactive = no such curve, though single readings can be large or run the other way.

What follows are compounds tested against Cellular tumor antigen p53 (Homo sapiens) (UniProt P04637) (assay: Confirmatory qHTS for small molecule compounds that upregulate eGFP-tagged delta133p53alpha (in C-terminal) cells.). Conditions: delta133p53alpha-eGFP (C-terminal) reporter cells, GFP fluorescence upregulation; series mostly up to 57.5 µM; activation (upregulation): at the top concentration.
Chain of Cellular tumor antigen p53 (Homo sapiens) (P04637 whole entry, looked up): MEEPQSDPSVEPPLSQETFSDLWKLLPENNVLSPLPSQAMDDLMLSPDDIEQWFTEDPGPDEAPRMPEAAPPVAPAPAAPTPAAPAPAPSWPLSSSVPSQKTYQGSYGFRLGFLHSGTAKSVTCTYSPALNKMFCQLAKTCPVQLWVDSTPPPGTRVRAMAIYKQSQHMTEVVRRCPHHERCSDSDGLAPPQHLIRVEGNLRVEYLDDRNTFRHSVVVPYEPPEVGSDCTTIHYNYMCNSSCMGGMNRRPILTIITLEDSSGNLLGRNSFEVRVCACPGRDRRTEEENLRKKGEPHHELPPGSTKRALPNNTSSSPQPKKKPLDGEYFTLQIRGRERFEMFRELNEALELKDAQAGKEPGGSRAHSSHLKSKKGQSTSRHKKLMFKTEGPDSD
Method in brief: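 Readout: cellular GFP fluorescence […] with Hoechst nuclear counterstain, by laser scanning cytometry of fixed cells. Cells were doxycycline-induced (100 ng/ml, 24 h) NCI-H358 delta133p53alpha-eGFP, treated with compound titrations for 24 h, 37C.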

Activation (upregulation), inactive:
CCN1CCCC1CNC(=O)c1cc(S(N)(=O)=O)ccc1OC (stereo unspecified) 7.93%
CN(C)C(=O)C(CCN1CCC(O)(c2ccc(Cl)cc2)CC1)(c1ccccc1)c1ccccc1 49.5%
Cc1cccc(-c2[nH]ncc2-c2ccc3ncccc3n2)n1 7.74%
C[C@]12CC[C@@H]3c4ccc(O)cc4C[C@@H](CCCCCCCCCS(=O)CCCC(F)(F)C(F)(F)F)[C@H]3[C@@H]1CC[C@@H]2O (stereo partly specified) 2.11%
CN(C)CCCC1(c2ccc(F)cc2)OCc2cc(C#N)ccc21 (stereo unspecified) 0.697%
CN(C)c1nc(N)c(C(=O)N=C(N)N)nc1Cl 4.57%
NS(=O)(=O)c1ccc(-n2nc(C(F)(F)F)cc2-c2ccc(Cl)cc2)cc1 9.14%
CC(C)(C(=O)O)c1ccc(C(O)CCCN2CCC(C(O)(c3ccccc3)c3ccccc3)CC2)cc1 (stereo unspecified) 6.95%
CCOC(=O)Nc1ccc(NCc2ccc(F)cc2)nc1N 24.1%
CC(=O)SC1CC2=CC(=O)CC[C@]2(C)C2CC[C@@]3(C)C(CC[C@@]34CCC(=O)O4)C12 (stereo partly specified) -5.04%
N=c1ccn2c(n1)O[C@H]1[C@H](O)[C@@H](CO)O[C@H]12 8.71%
O=C1NC(=O)c2c1c(-c1ccccc1)cc1[nH]c3ccc(O)cc3c21 9.9%
O[Si](CCCN1CCCCC1)(c1ccc(F)cc1)C1CCCCC1 (stereo unspecified) 14.9%
O=Nc1c(-c2c(O)[nH]c3cc(Br)ccc23)[nH]c2ccccc12 4.1%

Potency, active:
COc1ccc(/C=C2\COc3ccc(C)cc3C2=O)cc1O 43.2 µM
CC(C)(C)c1ccc(S(=O)(=O)/C=C/C#N)cc1 13.7 µM
O=C1C(SCCO)=C(SCCO)C(=O)c2ccccc21 9.68 µM
C[n+]1cc2c3c(ccc2c2ccc4cc5c(cc4c21)OCO5)OCO3 0.968 µM
CC[C@@]1(O)C(=O)OCc2c1cc1n(c2=O)Cc2cc3c(CN(C)C)c(O)ccc3nc2-1 4.85 µM
O=C1NC(=O)c2cc(Nc3ccccc3)c(Nc3ccccc3)cc21 9.68 µM
O=C(N[C@@H](Cc1ccccc1)C(=O)CCl)OCc1ccccc1 3.85 µM
